# Shown are actives, neighbours in structure and some others; about 8.6% of the full set was active somewhere.
# MARV entry inh: qHTS for Inhibitors of binding or entry into cells for Marburg Virus. AID 720532, 2013. 18,000 compounds, 6.5% hits. Potency, µM (series often up to 49.2 µM), inactives show at the top dose activity change, negative = inhibition, actives largely listed as inhibitors. Marburg virus pseudotype entry/binding inhibition, cell-based
# Lassa entry: qHTS for Inhibitors of binding or entry into cells for Lassa Virus | Lassa virus pseudotyped entry inhibition, cell-based qHTS | Potency, µM (top dose mostly 49.2 µM), inactives show at the top dose activity change, negative = inhibition, usual class: inhibitors | AID 720533, 2013 | 18,000 compounds, 4.1% hits
# * hit, by the source's call; ? = inconclusive; . = no result given; ! = not active in a repeat; [ ] = remark or other dose. Calls follow the shape of the full dose curve; tested in HEK293 cells. % is scaled to controls: 0 for no effect and ±100 for the full control effect; potency is read from the fitted curve at half-maximal effect.
SMILES,MARV entry inh,Lassa entry
CN1C[C@H](CNC(=O)OCc2ccccc2)C[C@@H]2c3cccc4c3c(cn4C)C[C@H]21,14µM*!,?
CCCCC/C=C\C[C@@H]1O[C@H]1/C=C/C(O)C/C=C\CCCC(=O)O (some centres undefined),-14%,1%
COc1ccc(COc2cc(-c3cccc(OC)c3)nc3ccc(NC(=O)c4ccccc4)cc23)cc1,?,10µM*
C[C@@H]1/C(=N/O)CC2C[C@@H]1C2(C)C,8%,4%
CN(C)CC/C=C1/c2ccccc2COc2ccc(CC(=O)O)cc21,22%,-13%
CCOC(=O)CNC(=O)O[C@@H]1C(=O)c2cc(Br)ccc2O[C@H]1c1ccc2c(c1)OCO2,13%,-10%
CCC1=C[C@@H]2CN(C1)Cc1c([nH]c3ccccc13)[C@@](C(=O)OC)(c1cc3c(cc1OC)N(C)[C@H]1[C@@](O)(C(=O)OC)[C@H](OC(C)=O)[C@]4(CC)C=CCN5CC[C@]31[C@@H]54)C2,1.4µM*!,13µM*!
COc1cccc(COc2cc(-n3cnc4ccccc43)sc2C(N)=O)c1,13µM*,?
O=[N+]([O-])c1c(Cl)c(Cl)cc(Cl)c1Cl,4%[107 µM],14%[107 µM]
CC(C)NC[C@@H](O)COc1ccc(COCCOC(C)C)cc1,-27%,-14%
C[C@H](NCCC(c1ccccc1)c1ccccc1)c1ccccc1,10µM*,?
C=CCN1C(=O)[C@]2(OCCC=C[C@@H]2C)c2cc(OC)ccc21,37%[8.59 µM],31%[8.59 µM]
NCCCCCCNS(=O)(=O)c1cccc2ccccc12,9%,?
CCCCc1nc2c(c3c1C[C@H](C)OC3)CN(C(=O)C1CCCCC1)CC2,-34%[8.59 µM],-16%[8.59 µM]
COc1ccc(-c2cc3c(c4c2ccn4C)C2CCC3O2)cn1 (centres undefined),5%,-10%
OCCN1CCN(CCCN2c3ccccc3Sc3ccc(Cl)cc32)CC1,2.2µM*,?
CC/C(=C(/CC)c1ccc(OP(=O)(O)O)cc1)c1ccc(OP(=O)(O)O)cc1,8%,-14%
C[C@H]1Cc2c(-c3ccccc3)nc3c(c2CO1)CN(C(=O)Cc1cccs1)CC3,26%[8.59 µM],-19%[8.59 µM]
Cc1nc2ccccn2c(=O)c1CCN1CCC(C(=O)c2ccc(F)cc2)CC1,?,6%
c1ccc(COC[C@H]2CO2)cc1,10%,4%
C[C@@]12C(=O)OC(=O)[C@]1(C)C1CCC2O1,4.5µM*,2.2µM*
COC(=O)C1CCN(Cc2ccc3c(c2)CN(C(=O)c2ncc(C)[nH]2)CCO3)CC1,-13%,-3%
C[C@@H]1O[C@@H](O[C@H]2CC[C@]3(C=O)C4CC[C@]5(C)[C@@H](C6=CC(=O)OC6)CC[C@]5(O)[C@@H]4CC[C@]3(O)C2)[C@H](O)[C@H](O)[C@H]1O (some centres undefined),0.1µM*,0.11µM*
O=C(c1cn(C2CCCN(Cc3cc(Cl)ccc3O)C2)nn1)N1CCCCC1 (centres undefined),-20%,-8%
C=CCc1ccc(OC)cc1,6.3µM*,6.3µM*
SMILES,MARV entry inh,Lassa entry
CN1CCC(=C2c3ccccc3C=Cc3ccccc32)CC1,8.9µM*,28µM*
CN1CCN(c2nc(-c3cccc(NS(C)(=O)=O)c3)nc3ccccc23)CC1,-29%,22%
CC(C)=CCn1cnc2c1C(NOCc1ccccc1)=NCN2,-19%,-3%
COc1cc2c(cc1CC=C(C)C)C(=O)C[C@@H](c1ccc(O)cc1)O2,?,8.9µM*
Cc1cccc(Cc2cnc[nH]2)c1C,8%,-19%
O=C(NCC1Cc2cccc(-c3cncnc3)c2O1)C1CC1 (centres undefined),-12%,-9%
CN1CCC(=C2c3ccccc3Sc3ccccc32)CC1,4µM*,?
C=CC(C1=CC(=O)C(OC)=CC1=O)c1ccc(OC)cc1 (centres undefined),?,2%
c1ccc(C2(c3ccccc3)CC2C2=NCCN2)cc1 (centres undefined),2%,2%
COc1cc2ncnc(Nc3ccc(Cl)cc3F)c2cc1OC,-4%,0%
CCC(=O)c1ccc2c(c1)N(CCCN(C)C)c1ccccc1S2,22µM*,32µM*
CO/N=C(\C(=O)N[C@@H]1C(=O)N2C(C(=O)O)=C(CSc3nnnn3C)CS[C@H]12)c1csc(N)n1,25%,-2%
O=C(c1n[nH]c2c1CCCC2)N1CCOc2ccc(C(O)C3CCCCC3)cc2C1 (centres undefined),11µM*,8.9µM*
c1ccc2sc(C3(NCC4CC4)CCCCC3)cc2c1,14µM*,?
CCC1/C=C/C=CCC(C)C(O)[C@@](C)(O)C(=O)C(C)C(O)C(C)C(=O)C(C)C(O)C(C)C=CC(=O)O[C@H]2C(C)C(CC1)O[C@]1(CCC(C)C(CC(C)O)O1)C2C (some centres undefined),0.079µM*,?
COc1ccc2c(c1)[nH]c1c(C)nccc12,22µM*,4%
CC(C)C[C@@H](NC(=O)OCC1c2ccccc2-c2ccccc21)C(=O)O,9%,14%
O=C(O)c1ccccc1OS(=O)(=O)O,-8%,-23%
Cc1nnc2n1-c1sc(CCc3ccc(CC(C)C)cc3)cc1C(c1ccccc1Cl)=NC2C (centres undefined),14µM*,7.9µM*
c1ccc2c(c1)Sc1ccccc1N2CCN1CCCC1,?,-28%
O=c1oc2c(O)c(O)cc3c(=O)oc4c(O)c(O)cc1c4c23,1µM*,-2%
Oc1ccc(OCc2ccccc2)cc1,-25%[17.8 µM],?
C=C1CC[C@H](O)C/C1=C\C=C1/CCC[C@]2(C)[C@@H]([C@H](C)CCCC(C)C)CC[C@@H]12,-4%,?
Cc1cn2cc(CNC(=O)CN3Cc4ccccc4OC(c4ccccc4F)C3)nc2s1 (centres undefined),-21%,-20%
CC(=O)Oc1ccc2c(c1OC(C)=O)OCC1(O)Cc3c(cc(OC(C)=O)c(OC(C)=O)c3OC(C)=O)C21 (centres undefined),7.9µM*,-19%
SMILES,MARV entry inh,Lassa entry
c1cnn2ncc(-c3ccnc(Nc4ccc5c(c4)OCCO5)n3)c2c1,2.8µM*,.
CCCC(=O)c1cc(O)c(O)cc1O,?,-12%[107 µM]
C=COC[C@@H]1CN2[C@H](c3ccc(Br)cc3)[C@H](C)CC[C@H]2C(=O)O1,31%[8.59 µM],11%[8.59 µM]
CCc1nc(N)nc(N)c1-c1ccc(Cl)cc1,14µM*,?
Oc1ccc(-c2nc(-c3ccc(F)cc3)c(-c3ccncc3)[nH]2)cc1,?,-26%
CCCS(=O)(=O)NCc1c(C)ncc2c1CCN(C(=O)/C=C/c1cccc(Cl)c1)C2,-8%,-10%
CC1(C)S[C@@H]2[C@H](NC(=O)C3(N)CCCCC3)C(=O)N2[C@H]1C(=O)O,-4%,-1%[17.8 µM]
O=C(c1ccc(OCCN2CCCCC2)cc1)c1c(-c2ccc(O)cc2)sc2cc(O)ccc12,14µM*,32µM*!
Cc1ccccc1N1CCN(CCc2nnc3n2CCCC3)CC1,2%,5%
c1ccc(Nc2ncnc3ccc(-c4ccc5c(c4)OCO5)cc23)cc1,12%,-17%
CC(=O)SC1CC2=CC(=O)CC[C@@]2(C)C2CC[C@@]3(C)[C@@H](CC[C@@]34CCC(=O)O4)C12 (some centres undefined),-15%,20%

# Screening data as filed in PubChem BioAssay.
